# The panel holds about 79,000 compounds, 15% with a hit somewhere; the sample as a whole holds those more often. Values without a mark were called inactive. Active and inactive are the calls of the source. Rule as the data show it: active = growth inhibition above about 70%; inactive = the rest.
# Test: NCI Yeast Anticancer Drug Screen. Data for the sgs1 mgt1 strain (AID 161);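 also: 0% = growth of cultures given vehicle only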
# Conditions: S. cerevisiae sgs1 mgt1 strain, at 50.0 µM (retest, dose inferred, filed as 5.0), stronger effect = higher value
# Procedure, shortened: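 Compounds are added to genetically altered yeast, and growth is compared with cultures given vehicle alone to give percent inhibition.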
row,Structure (SMILES),growth inhibition
1,O=c1oc(-c2ccccc2Br)ns1,99% (active)
2,CC(=O)N1C(C(=O)NNc2ccccc2)CSC1c1ccccc1 (configuration not stated),89% (active)
3,O=[N+]([O-])/C=C/c1cc2c(ccc3ccccc32)[nH]1,98% (active)
4,CN(C)CCCC1(c2ccccc2)SC(C)(C)c2ccc(Cl)cc21 (configuration not stated),39%
5,O=c1[nH]c2ccccc2c2oc3ccccc3c12,69%
6,O=C(c1ccccc1)c1cn(/N=C\c2ccccc2)c(=O)nc1-c1ccccc1,94% (active)
7,Cc1ccc(S(=O)(=O)OCCc2ccc(Cl)cc2)cc1,41%
8,COC(=O)CC1(O)c2cc(OC)c3cccc(OC)c3c2CCC1(C)C(=O)OC (configuration not stated),99% (active)
9,CC(C)CC(NC(=O)SCc1ccccc1)C(=O)O (configuration not stated),-1%
10,COc1ccc(/C=C/c2ccnc3ccccc23)cc1,99% (active)
11,N#CC1=C(N)OC(/C=C/c2ccccc2)=C(C#N)C1c1ccccc1 (configuration not stated),91% (active)
12,COc1ccc(C(=O)C(CN2CCOCC2)CN2CCOCC2)cc1,-6%
13,N/N=C(/N)SCCCCCCCCCCS/C(N)=N/N,76% (active)
14,OC(CBr)C[n+]1cccc2cc(Cl)ccc21 (configuration not stated),9%
15,O=C(O)C1C(C(=O)Nc2ccc3c(c2)Cc2ccccc2-3)C2(Cl)C(Cl)=C(Cl)C1(Cl)C2(Cl)Cl (configuration not stated),99% (active)
16,CSc1nc(COC(=O)NC(C)C)c(COC(=O)NC(C)C)n1-c1ccccc1,-6%
17,CC(C)C[NH-].CC(C)C[NH-].[Cl][Pt+2]([Cl])([Cl])[Cl],99% (active)
18,c1ccc(N=c2sc3ccccc3sc2=Nc2ccccc2)cc1,60%
19,[Cl-].[La+3].[O-]/N=C(\c1ccccc1)c1ccccn1.[O-]/N=C(\c1ccccc1)c1ccccn1.[O-]/N=C(\c1ccccc1)c1ccccn1,68%
20,Clc1ccc(SSN2CCCCC2)cc1,82% (active)
21,CCC(O)C(O)(c1ccccc1)c1nc2ccccc2s1 (configuration not stated),23%
22,ONC(=Nc1cccc2ccccc12)C(=Nc1cccc2ccccc12)NO,46%

# Same assay, conditions: S. cerevisiae sgs1 mgt1 strain, at 50.0 µM, stronger effect = higher value
row,Structure (SMILES),growth inhibition
1,NC(=O)NC(=O)N/N=C/c1ccc([N+](=O)[O-])o1,68.2%
2,O=[N+]([O-])/C=C\c1csc2ccccc12,99.5% (active)
3,O=[N+]([O-])c1ccc2c(c1)CCc1ccccc1-2,76.6% (active)
4,CC1=C(C)CC2C(=O)C(C(O)CC(C)C)=CC(=O)C2C1 (configuration not stated),98.8% (active)
5,CCC(=O)OC1CCC(C2CCCCC2)CC1 (configuration not stated),16.7%
6,Cc1cc(C2C(O)C(c3cc(C)on3)C2(C)O)no1 (configuration not stated),62.6%
7,CC(C)C(Sc1nc(-c2ccccc2)c(-c2ccccc2)[nH]1)C(=O)NN (configuration not stated),91.5% (active)
8,C/C(=N\NC(=O)N/N=C(\C)c1ccccn1)c1ccccn1,35.9%
9,COC(=O)CCCCCCCCCCC(=O)O,-9.55%
10,CCCCCCCCCCCCNC(=O)C[n+]1cccc(C(N)=O)c1,-2.6%
11,Nc1ccccc1N=Cc1ccccc1O,0.4%
12,N#Cc1c(-c2ccc(Cl)cc2)c2c(n(C3OC(CO)C(O)C(O)C3O)c1=S)CCCC2 (configuration not stated),-8.85%
13,CC(C)(C)CC(C)(C)N[P+](NC(C)(C)CC(C)(C)C)(NC(C)(C)CC(C)(C)C)NC(C)(C)CC(C)(C)C,91.5% (active)
14,CC(=O)OC1C(OC(C)=O)C2C(C)CC3OC(=O)C(C)C3CC2(C)C1OC(C)=O (configuration not stated),73.6% (active)
15,NNC(=O)c1ccc(N)cc1O,-29.2%
16,Nc1ccc2c(c1)C(=O)c1ccccc1-2,21.4%
17,Cc1cn(C(C#N)=C(C#N)C#N)c2ccccc12,-4.65%
18,FC(F)(F)COP1(OCC(F)(F)F)=NP(OCC(F)(F)F)(OCC(F)(F)F)=NP(c2ccccc2)(c2ccccc2)=N1,38.1%
19,O=c1oc(-c2ccccc2Br)ns1,99.4% (active)
20,CC(=O)N1C(C(=O)NNc2ccccc2)CSC1c1ccccc1 (configuration not stated),44.6%

row,Structure (SMILES),growth inhibition
1,O=[N+]([O-])/C=C/c1cc2c(ccc3ccccc32)[nH]1,94.5% (active)
2,CN(C)CCCC1(c2ccccc2)SC(C)(C)c2ccc(Cl)cc21 (configuration not stated),44.2%
3,O=c1[nH]c2ccccc2c2oc3ccccc3c12,64.5%
4,O=C(c1ccccc1)c1cn(/N=C\c2ccccc2)c(=O)nc1-c1ccccc1,90.9% (active)
5,Cc1ccc(S(=O)(=O)OCCc2ccc(Cl)cc2)cc1,-10.4%
6,COC(=O)CC1(O)c2cc(OC)c3cccc(OC)c3c2CCC1(C)C(=O)OC (configuration not stated),95.2% (active)
7,CC(C)CC(NC(=O)SCc1ccccc1)C(=O)O (configuration not stated),3%
8,COc1ccc(/C=C/c2ccnc3ccccc23)cc1,89.7% (active)
9,N#CC1=C(N)OC(/C=C/c2ccccc2)=C(C#N)C1c1ccccc1 (configuration not stated),93.6% (active)
10,COc1ccc(C(=O)C(CN2CCOCC2)CN2CCOCC2)cc1,97.7% (active)
11,N/N=C(/N)SCCCCCCCCCCS/C(N)=N/N,82.3% (active)
12,OC(CBr)C[n+]1cccc2cc(Cl)ccc21 (configuration not stated),-28.6%
13,O=C(O)C1C(C(=O)Nc2ccc3c(c2)Cc2ccccc2-3)C2(Cl)C(Cl)=C(Cl)C1(Cl)C2(Cl)Cl (configuration not stated),98.5% (active)
14,CSc1nc(COC(=O)NC(C)C)c(COC(=O)NC(C)C)n1-c1ccccc1,-6.15%
15,CC(C)C[NH-].CC(C)C[NH-].[Cl][Pt+2]([Cl])([Cl])[Cl],89.2% (active)
16,c1ccc(N=c2sc3ccccc3sc2=Nc2ccccc2)cc1,21.8%
17,[Cl-].[La+3].[O-]/N=C(\c1ccccc1)c1ccccn1.[O-]/N=C(\c1ccccc1)c1ccccn1.[O-]/N=C(\c1ccccc1)c1ccccn1,43.2%
18,Clc1ccc(SSN2CCCCC2)cc1,87.8% (active)
19,CCC(O)C(O)(c1ccccc1)c1nc2ccccc2s1 (configuration not stated),14%
20,ONC(=Nc1cccc2ccccc12)C(=Nc1cccc2ccccc12)NO,13.4%

# From PubChem BioAssay (NCI)
